Article PMC12529666, “Dysregulation of AGO2-miRNA dynamics underlies the AGO2-associated Lessel–Kreienkamp syndrome”
Positions count from the first letter of the chain named.

B1: GCGTTCCA (ssRNA)
RNA 1: GAGUUCUACAGUCCGACGAUCCCAACGCGUUCCACACCUGGAAUUCUCGGGUGCCAA
RNA 2: UGGAGUGUGACAAUGGUGUUUG
DNA 1: GATCGTCGGACTGTAGAACTC
DNA 2: TTGGCACCCGAGAATTCCA
modifications: constant regions annealed to DNA blockers; guide miR-122 5' phosphate
B2: ACGCTCTA (ssRNA)
RNA 1: B1 RNA 1 with G27A, U30C, C33U
RNA 2: UGGAGUGUGACAAUGGUGUUUG
DNA 1: GATCGTCGGACTGTAGAACTC
DNA 2: TTGGCACCCGAGAATTCCA
modifications: constant regions annealed to DNA blockers; guide miR-122 5' phosphate
B3: ACGCCTTA (ssRNA)
RNA 1: B1 RNA 1 with G27A, U30C, U31C, C32U, C33U
RNA 2: UGGAGUGUGACAAUGGUGUUUG
DNA 1: GATCGTCGGACTGTAGAACTC
DNA 2: TTGGCACCCGAGAATTCCA
modifications: constant regions annealed to DNA blockers; guide miR-122 5' phosphate
B4: GCGCTCTA (ssRNA)
RNA 1: B1 RNA 1 with U30C, C33U
RNA 2: UGGAGUGUGACAAUGGUGUUUG
DNA 1: GATCGTCGGACTGTAGAACTC
DNA 2: TTGGCACCCGAGAATTCCA
modifications: constant regions annealed to DNA blockers; guide miR-122 5' phosphate
B5: ATGTCCTA (ssRNA)
RNA 1: B1 RNA 1 with G27A, C28U, U31C, C33U
RNA 2: UGGAGUGUGACAAUGGUGUUUG
DNA 1: GATCGTCGGACTGTAGAACTC
DNA 2: TTGGCACCCGAGAATTCCA
modifications: constant regions annealed to DNA blockers; guide miR-122 5' phosphate
B6: GTATTCCG (ssRNA)
RNA 1: B1 RNA 1 with C28U, G29A, A34G
RNA 2: UGGAGUGUGACAAUGGUGUUUG
DNA 1: GATCGTCGGACTGTAGAACTC
DNA 2: TTGGCACCCGAGAATTCCA
modifications: constant regions annealed to DNA blockers; guide miR-122 5' phosphate
B7: GCATTCTA (ssRNA)
RNA 1: B1 RNA 1 with G29A, C33U
RNA 2: UGGAGUGUGACAAUGGUGUUUG
DNA 1: GATCGTCGGACTGTAGAACTC
DNA 2: TTGGCACCCGAGAATTCCA
modifications: constant regions annealed to DNA blockers; guide miR-122 5' phosphate
B8: ATATTCTA (ssRNA)
RNA 1: B1 RNA 1 with G27A, C28U, G29A, C33U
RNA 2: UGGAGUGUGACAAUGGUGUUUG
DNA 1: GATCGTCGGACTGTAGAACTC
DNA 2: TTGGCACCCGAGAATTCCA
modifications: constant regions annealed to DNA blockers; guide miR-122 5' phosphate
B9: ATATCTTA (ssRNA)
RNA 1: B1 RNA 1 with G27A, C28U, G29A, U31C, C32U, C33U
RNA 2: UGGAGUGUGACAAUGGUGUUUG
DNA 1: GATCGTCGGACTGTAGAACTC
DNA 2: TTGGCACCCGAGAATTCCA
modifications: constant regions annealed to DNA blockers; guide miR-122 5' phosphate
B10: ACATTCCG (ssRNA)
RNA 1: B1 RNA 1 with G27A, G29A, A34G
RNA 2: UGGAGUGUGACAAUGGUGUUUG
DNA 1: GATCGTCGGACTGTAGAACTC
DNA 2: TTGGCACCCGAGAATTCCA
modifications: constant regions annealed to DNA blockers; guide miR-122 5' phosphate
B11: GCGCCCTA (ssRNA)
RNA 1: B1 RNA 1 with U30C, U31C, C33U
RNA 2: UGGAGUGUGACAAUGGUGUUUG
DNA 1: GATCGTCGGACTGTAGAACTC
DNA 2: TTGGCACCCGAGAATTCCA
modifications: constant regions annealed to DNA blockers; guide miR-122 5' phosphate

How the values were obtained:
Assay in all cases: RNA Bind-n-Seq (nitrocellulose filter binding and sequencing); miR-122 guide loaded in AGO2; 60 min incubation; 30 mM Tris pH 8.0, 100 mM potassium acetate, 2 mM magnesium acetate, 0.5 mM TCEP, 0.005% NP-40, 0.01 mg/ml yeast tRNA; 3 nM AGO2-miR-122, 100 nM RNA library; 60; high values mean tight binding
Conditions in all cases: protein: recombinant; tags: His6 (N-terminal, pFastBac HTA)
[1] = target: AGO2 L192P (Homo sapiens, UniProt Q9UKV8 1-859, L192P;S387D;S824A;S828D;S831D;S834A)
Sequence of AGO2 L192P (Q9UKV8 whole entry L192P/S387D/S824A/S828D/S831D/S834A): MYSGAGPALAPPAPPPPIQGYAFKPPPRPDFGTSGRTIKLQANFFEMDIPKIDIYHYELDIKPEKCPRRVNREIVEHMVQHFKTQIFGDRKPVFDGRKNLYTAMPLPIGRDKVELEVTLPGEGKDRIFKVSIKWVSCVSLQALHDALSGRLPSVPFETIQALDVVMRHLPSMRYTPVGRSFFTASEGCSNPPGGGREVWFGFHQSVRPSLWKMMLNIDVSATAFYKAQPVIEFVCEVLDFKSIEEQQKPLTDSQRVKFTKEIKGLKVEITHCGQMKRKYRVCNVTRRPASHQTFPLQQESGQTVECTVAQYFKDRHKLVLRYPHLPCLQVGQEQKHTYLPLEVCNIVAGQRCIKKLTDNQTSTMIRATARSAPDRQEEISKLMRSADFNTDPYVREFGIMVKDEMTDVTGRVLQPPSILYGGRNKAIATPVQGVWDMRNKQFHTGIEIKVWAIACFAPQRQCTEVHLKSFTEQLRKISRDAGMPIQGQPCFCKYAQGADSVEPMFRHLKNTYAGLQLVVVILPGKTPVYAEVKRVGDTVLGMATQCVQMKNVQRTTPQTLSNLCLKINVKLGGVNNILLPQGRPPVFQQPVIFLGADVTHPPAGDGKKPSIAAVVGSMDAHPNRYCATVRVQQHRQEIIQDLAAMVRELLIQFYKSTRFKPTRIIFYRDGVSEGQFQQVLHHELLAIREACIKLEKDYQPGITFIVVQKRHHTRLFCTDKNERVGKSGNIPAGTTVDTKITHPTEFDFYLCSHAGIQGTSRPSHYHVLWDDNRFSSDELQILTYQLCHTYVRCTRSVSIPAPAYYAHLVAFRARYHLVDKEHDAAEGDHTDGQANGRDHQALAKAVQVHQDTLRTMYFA
How it was run: (§1)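 Fold enrichment is each target's read fraction divided by its read fraction in the input library. Sf9 insect cells expressed His-tagged AGO2 from baculovirus; the protein was loaded with a synthetic guide RNA and purified by Ni-NTA and a biotinylated capture oligo. The bound RNA was extracted, reverse-transcribed, barcode-amplified and sequenced on Illumina.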

[2] = target: AGO2 A367P (Homo sapiens, UniProt Q9UKV8 1-859, A367P;S387D;S824A;S828D;S831D;S834A)
Sequence of AGO2 A367P (Q9UKV8 whole entry A367P/S387D/S824A/S828D/S831D/S834A): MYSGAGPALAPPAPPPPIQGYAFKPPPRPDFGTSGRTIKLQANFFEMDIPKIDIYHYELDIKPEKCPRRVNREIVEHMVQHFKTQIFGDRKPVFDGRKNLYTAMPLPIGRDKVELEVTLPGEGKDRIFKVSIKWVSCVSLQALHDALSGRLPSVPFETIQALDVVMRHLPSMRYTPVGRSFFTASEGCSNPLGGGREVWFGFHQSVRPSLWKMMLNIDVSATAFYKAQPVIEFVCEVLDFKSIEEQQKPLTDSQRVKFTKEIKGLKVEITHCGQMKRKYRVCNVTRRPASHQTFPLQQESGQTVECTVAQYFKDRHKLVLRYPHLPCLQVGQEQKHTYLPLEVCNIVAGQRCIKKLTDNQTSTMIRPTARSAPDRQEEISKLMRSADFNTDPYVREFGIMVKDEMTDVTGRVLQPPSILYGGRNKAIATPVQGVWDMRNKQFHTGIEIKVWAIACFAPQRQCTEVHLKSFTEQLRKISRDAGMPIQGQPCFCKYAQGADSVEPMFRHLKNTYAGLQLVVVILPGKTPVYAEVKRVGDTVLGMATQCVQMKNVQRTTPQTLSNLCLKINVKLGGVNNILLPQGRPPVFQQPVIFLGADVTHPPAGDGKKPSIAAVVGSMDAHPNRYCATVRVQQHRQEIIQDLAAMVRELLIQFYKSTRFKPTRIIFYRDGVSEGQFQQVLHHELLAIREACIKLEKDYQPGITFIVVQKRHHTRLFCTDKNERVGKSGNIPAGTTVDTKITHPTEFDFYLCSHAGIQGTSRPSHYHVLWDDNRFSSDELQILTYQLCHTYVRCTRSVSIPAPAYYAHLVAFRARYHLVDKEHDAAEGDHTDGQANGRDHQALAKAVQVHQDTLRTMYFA
How it was run: as §1

[3] = target: AGO2 T357M (Homo sapiens, UniProt Q9UKV8 1-859, T357M;S387D;S824A;S828D;S831D;S834A)
Sequence of AGO2 T357M (Q9UKV8 whole entry T357M/S387D/S824A/S828D/S831D/S834A): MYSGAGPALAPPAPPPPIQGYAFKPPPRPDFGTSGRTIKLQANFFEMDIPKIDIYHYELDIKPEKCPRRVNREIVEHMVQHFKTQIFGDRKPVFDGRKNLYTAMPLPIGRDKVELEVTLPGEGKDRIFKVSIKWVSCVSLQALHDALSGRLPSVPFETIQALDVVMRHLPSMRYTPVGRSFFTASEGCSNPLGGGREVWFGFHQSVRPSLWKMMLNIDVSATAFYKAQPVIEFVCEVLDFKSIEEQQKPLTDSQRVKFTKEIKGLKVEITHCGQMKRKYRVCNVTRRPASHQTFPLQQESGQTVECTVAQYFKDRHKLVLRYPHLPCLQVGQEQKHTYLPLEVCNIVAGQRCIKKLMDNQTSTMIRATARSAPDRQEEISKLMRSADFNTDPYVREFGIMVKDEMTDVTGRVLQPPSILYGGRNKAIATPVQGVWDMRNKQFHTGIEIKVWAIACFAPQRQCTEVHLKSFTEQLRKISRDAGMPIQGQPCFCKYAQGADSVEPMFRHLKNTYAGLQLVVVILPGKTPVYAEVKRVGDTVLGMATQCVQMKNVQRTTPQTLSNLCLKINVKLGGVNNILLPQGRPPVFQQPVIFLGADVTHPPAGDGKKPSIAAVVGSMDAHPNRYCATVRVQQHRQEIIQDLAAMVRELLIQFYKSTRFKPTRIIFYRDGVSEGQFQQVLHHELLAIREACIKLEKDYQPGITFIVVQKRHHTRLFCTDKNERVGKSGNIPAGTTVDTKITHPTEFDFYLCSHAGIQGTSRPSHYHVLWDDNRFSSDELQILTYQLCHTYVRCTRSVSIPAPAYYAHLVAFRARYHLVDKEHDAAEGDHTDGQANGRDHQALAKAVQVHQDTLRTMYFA
How it was run: as §1

[4] = target: AGO2 F182del (Homo sapiens, UniProt Q9UKV8 1-859, S387D;S824A;S828D;S831D;S834A;del182-182)
Sequence of AGO2 F182del (Q9UKV8 other isoform, or with tags, fused parts or gaps S387D;S824A;S828D;S831D;S834A;del182-182): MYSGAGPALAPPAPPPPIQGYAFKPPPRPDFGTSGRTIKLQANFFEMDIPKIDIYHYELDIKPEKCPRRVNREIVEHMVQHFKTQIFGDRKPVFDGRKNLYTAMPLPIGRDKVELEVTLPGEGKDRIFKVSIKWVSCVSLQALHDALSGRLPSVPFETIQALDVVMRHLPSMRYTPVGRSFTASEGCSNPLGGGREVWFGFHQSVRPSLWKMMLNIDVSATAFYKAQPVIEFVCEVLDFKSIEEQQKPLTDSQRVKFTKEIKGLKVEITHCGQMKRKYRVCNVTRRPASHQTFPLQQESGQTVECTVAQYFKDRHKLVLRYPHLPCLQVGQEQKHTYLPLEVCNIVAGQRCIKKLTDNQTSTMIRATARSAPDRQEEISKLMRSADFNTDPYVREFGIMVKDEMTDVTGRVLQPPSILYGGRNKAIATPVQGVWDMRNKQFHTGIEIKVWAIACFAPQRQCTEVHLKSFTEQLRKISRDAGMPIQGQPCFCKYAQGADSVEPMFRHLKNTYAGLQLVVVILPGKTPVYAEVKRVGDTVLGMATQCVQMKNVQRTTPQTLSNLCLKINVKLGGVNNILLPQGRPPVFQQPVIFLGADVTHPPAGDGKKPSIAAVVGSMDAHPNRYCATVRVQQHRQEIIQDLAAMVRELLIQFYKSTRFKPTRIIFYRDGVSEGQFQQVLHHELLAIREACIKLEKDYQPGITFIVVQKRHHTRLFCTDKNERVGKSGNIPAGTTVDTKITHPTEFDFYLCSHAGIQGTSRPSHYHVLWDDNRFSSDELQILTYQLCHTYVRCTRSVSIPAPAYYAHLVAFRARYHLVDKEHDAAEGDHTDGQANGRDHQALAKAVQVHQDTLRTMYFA
How it was run: as §1

Binder	binding signal [1]	binding signal [2]	binding signal [3]	binding signal [4]
B1	0.477 fold enrichment over input	0.187 fold enrichment over input	0.592 fold enrichment over input	0.161 fold enrichment over input
B2	0.429 fold enrichment over input	0.173 fold enrichment over input	0.54 fold enrichment over input	–
B3	0.493 fold enrichment over input	0.221 fold enrichment over input	0.625 fold enrichment over input	0.246 fold enrichment over input
B4	0.459 fold enrichment over input	0.19 fold enrichment over input	0.635 fold enrichment over input	–
B5	0.506 fold enrichment over input	0.238 fold enrichment over input	0.592 fold enrichment over input	0.262 fold enrichment over input
B6	0.43 fold enrichment over input	0.158 fold enrichment over input	0.624 fold enrichment over input	–
B7	0.45 fold enrichment over input	0.181 fold enrichment over input	0.63 fold enrichment over input	–
B8	0.453 fold enrichment over input	0.18 fold enrichment over input	0.631 fold enrichment over input	–
B9	0.456 fold enrichment over input	0.179 fold enrichment over input	0.593 fold enrichment over input	–
B10	0.382 fold enrichment over input	0.156 fold enrichment over input	0.428 fold enrichment over input	0.178 fold enrichment over input
B11	0.492 fold enrichment over input	0.195 fold enrichment over input	0.721 fold enrichment over input	–
